Screens from PubChem.
CtBP-E1A inh = CtBP/E1A binding inhibition; AID 651724; AlphaScreen GST-E1A/His-CtBP binding, 1536-well; stronger effect = lower value; hit rate 0.49% among 340,000; activity change, % (no concentration beside the values); in the data active = activity change below about -65%; inconclusive = mostly about -30% to -63%
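AlphaScreen with 125 nM GST-E1A and 125 nM His-CtBP (5X stocks) in Tris pH 8.0, 300 mM NaCl, BSA, Tween 20, TCEP. Compounds preincubated 2 h at 37 deg C, then glutathione donor/nickel acceptor beads added for 1 h at 37 deg C in dark.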
DT40 TDP1 CPT = DT40-hTDP1 cell growth loss with CPT; Potency, µM (top dose mostly 46.2 µM), inactives show at the highest dose activity change, negative = growth inhibition, usual class: inhibitors; hit rate 12% among 420,000; chicken DT40 Tdp1-/-;hTDP1 cells + 20 nM CPT, ATP luminescence, 48 h; note: potency is the fitted concentration of half-maximal effect; nearly all actives have a fitted effect of over 55% in size
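Chicken DT40 Tdp1-/- cells stably complemented with human TDP1 were seeded at 400 cells/well in medium containing 20 nM camptothecin, exposed to pin-transferred compounds, and grown at 37 °C for at least 48 hr. Viability was read as ATP luminescence.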
TDP1 block = TDP1 (human) enzyme inhibition | Q9NUW8 | recombinant TDP1, AlphaScreen DNA substrate cleavage | Potency, µM (doses to about 130 µM), without a hit: top-dose activity change, negative = inhibition, actives largely listed as inhibitors | hit rate 0.28% among 350,000; note: potency is the fitted concentration of half-maximal effect; nearly all actives have a fitted effect of over 40% in size
Target sequence (Q9NUW8 whole entry, looked up): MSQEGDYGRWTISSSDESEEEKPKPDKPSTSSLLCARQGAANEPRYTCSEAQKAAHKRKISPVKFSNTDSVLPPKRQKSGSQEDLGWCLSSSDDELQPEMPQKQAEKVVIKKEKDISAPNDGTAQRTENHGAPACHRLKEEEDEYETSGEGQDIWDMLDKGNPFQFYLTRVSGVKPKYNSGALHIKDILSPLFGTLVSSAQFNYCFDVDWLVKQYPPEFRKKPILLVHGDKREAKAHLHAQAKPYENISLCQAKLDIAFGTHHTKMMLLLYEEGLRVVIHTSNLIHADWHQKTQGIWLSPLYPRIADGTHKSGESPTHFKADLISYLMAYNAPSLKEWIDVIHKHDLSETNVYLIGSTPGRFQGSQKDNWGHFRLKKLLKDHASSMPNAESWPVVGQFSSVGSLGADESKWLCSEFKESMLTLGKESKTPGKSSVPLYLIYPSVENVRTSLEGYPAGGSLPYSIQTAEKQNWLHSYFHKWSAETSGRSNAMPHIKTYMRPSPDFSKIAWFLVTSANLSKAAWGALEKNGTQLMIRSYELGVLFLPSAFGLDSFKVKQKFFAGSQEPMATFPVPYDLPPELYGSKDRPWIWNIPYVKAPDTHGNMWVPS
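Here, a 5' biotin and 3' phosphotyrosine-FITC DNA oligonucleotide reports Tdp1 activity: intact substrate bridges AlphaScreen beads, while cleavage leaves a 3' phosphate and drops signal. All incubations at room temperature.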
Six1-Eya2 blk = blocks human Six1 binding to Eya2; AlphaScreen GST-Six1/His-Eya2 binding, biochemical; stronger effect = lower value; activity change, % (concentration not given with the values); hit rate 0.56% among 360,000; AID 651725; in the data active = activity change below about -65%; inconclusive = mostly about -30% to -63%
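GST-Six1 + His-Eya2 (5X stock: 250/500 nM); Tris pH 8.0, 300 mM NaCl, 0.05% BSA, 0.02% Tween 20; GSH donor/Ni acceptor beads; 1 h 37 °C dark; AlphaScreen readout.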
IL1B secr inh = inhibitors of inflammasome signaling (IL-1 beta secretion) | THP-1 LPS/ATP IL-1B secretion, AlphaLISA, 16 h; stronger effect = lower value | activity change, % at 57.5 µM | hit rate 4.7% among 360,000; in the data active = activity change below about -50%; inconclusive = mostly about -30% to -49%
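THP-1 cells pretreated 1 hr with compounds (up to 57.5 uM final), then stimulated with LPS (250 ng/mL final) plus ATP (1.25 mM final); secreted IL-1B measured by AlphaLISA after 16 hr, decreased signal indicating inhibition.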
TDP1 cell noCPT = qHTS for Inhibitors of human tyrosyl-DNA phosphodiesterase 1 (TDP1): qHTS in cells in absence of CPT | Potency, µM (doses to about 46.2 µM), inactives show at the highest dose activity change, negative = growth inhibition, most hits filed as inhibitors | AID 686978, 2013 | DT40 Tdp1-/- hTDP1 cells, no CPT, ATP luminescence, 48 h | hit rate 15% among 420,000; note: potency is the fitted concentration of half-maximal effect; nearly all actives have a fitted effect of over 55% in size
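Compound effects on proliferation are scored in DT40 Tdp1-/-;hTDP1 cells in the absence of CPT. ATP levels (CellTiter-Glo luminescence) are recorded after a ≥48 hr, 37 °C incubation.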
Active calls of the source: *; ? = inconclusive; / = no result shown; [ ] = another dose, or the depositor's remark. Sampled rows, rich in hits. Any-hit rate of the full collection: about 18%. Unless noted, calls come from the whole dose curve; as a rule, active = well fitted curve in the direction sought with a large enough effect; inconclusive = small, poorly fitted or top-dose-only effect, or another doubt; inactive = no such curve, though single readings can be large; an effect the other way counts as inactive or inconclusive. % is set by controls: 0 for no effect and ±100 for the full control effect.

SMILES | CtBP-E1A inh | DT40 TDP1 CPT | TDP1 block | Six1-Eya2 blk | IL1B secr inh | TDP1 cell noCPT
CCOc1ccc(C(=O)NC(C(=O)NCc2ccccc2OC)C(C)C)cc1 (stereo not given) | -2 | ? | 2% | 1 | 6 | ?
C=CCc1ccc(OCCCCN2CC(C)CC(C)C2)c(OC)c1 (stereo not given) | -23 | 16µM* | -11% | -29 | -17 | 21µM*
CC1CC(=S)Nc2ccccc2N1C(=O)Nc1ccccc1 (stereo not given) | -14 | 4% | 5% | -7 | 11 | -10%
O=C(CSc1nnc(C2CC2)n1C1CC1)c1cccs1 | 2 | 1% | 3% | 2 | 3 | 19%
Cc1cc(C)cc(OCC(=O)NNC(=S)NC(=O)C2CC2)c1 | -15 | 18µM* | 6% | -12 | 83 | 13µM*
O=C(Cn1ccnc1)c1ccc(Cl)cc1 | -3 | 8% | / | 2 | 0 | 18%
CCCCC(=O)N(C)c1c(CC)nc2c(OCC(=O)c3ccc(Cl)cc3Cl)cccn12 | -21 | 23µM* | / | -3 | / | ?
O=C(CNC(=O)c1ccccc1)N/N=C/c1ccc([N+](=O)[O-])s1 | -21 | ? | 5% | -2 | ? | ?
CSc1nnc(C)c(/C=C/Nc2ccc(C)cc2)n1 | -67* | -15% | 1% | -14 | -1 | 18µM*
COc1ccc([N+](=O)[O-])cc1NCC(=O)Nc1cc(S(=O)(=O)N2CCCCC2)ccc1C | / | 15µM* | 0% | -5 | -1 | 23µM*
CCn1c(C)nc2cc(C(=O)N/N=C/c3cccc(O)c3O)ccc21 | -94* | 15µM* | / | -80* | 108 | 9.2µM*
Cc1ccc(OCC(=O)NCCc2nc3ccccc3[nH]2)c(C)c1 | 8 | ? | 2% | 1 | -2 | -25%
COc1ccc(-c2n[nH]c3c2C(c2ccccn2)N(C)C3=O)cc1 (stereo not given) | / | ? | 7% | / | / | -4%
O=C(NCc1ccccc1)c1cccc(S(=O)(=O)N2CCOCC2)c1 | 6 | -3% | 0% | 2 | 13 | -16%
COc1cc(C=O)ccc1OS(=O)(=O)c1ccccc1[N+](=O)[O-] | 0 | ? | 8% | -3 | 0 | ?
O=C(NCc1ccccc1)C1=C[C@@H](c2csc3ccccc23)C[C@@H](OCc2ccc(CO)cc2)O1 | -21 | 2.9µM* | 8% | 2 | ? | 4.6µM*
CCN(CC)CCNc1nc(C(F)(F)F)nc2c1nnn2Cc1ccccc1 | -4 | -20% | 4% | -2 | -60* | ?
COC(=O)c1ccc(C)c(N(CCO)CCO)c1 | 5 | 2% | 3% | 7 | 0 | -1%
Cc1nn2c(C)c(C(=O)NCCc3ccccc3)cnc2c1-c1ccccc1 | / | ? | 5% | / | / | ?
Fc1cccc(NCc2ccoc2)c1 | 3 | 4% | 4% | 2 | 7 | 1%
CC1CCN(S(=O)(=O)N2CCC(C(=O)NCc3ccccc3Cl)CC2)CC1 | / | ? | 8% | / | / | 13µM*
Cc1ccc(S(=O)(=O)N2CCCC2)cc1S(=O)(=O)N1CCCC1 | 6 | -9% | 3% | 2 | -4 | -20%
CN(c1ccc(OCc2ccc([N+](=O)[O-])cc2)cc1)S(=O)(=O)c1ccccc1 | -10 | ? | 5%[0.0935 µM] | -10 | -2 | ?
CCCCOc1ccc(C(=O)NNC(=S)NC(=O)CC)cc1 | -6 | 4.6µM* | 6% | -21 | -96* | 2.6µM*
COCCn1c(=O)cnc2cnc(Oc3cccc(Cl)c3)nc21 | / | -4% | / | / | / | -6%
O=C(CSc1nc(Nc2ccccc2)c2ccccc2n1)c1ccc(Cl)cc1 | / | 13µM* | 4% | / | / | 18µM*
